Eight molecules from PubChem BioAssay can be followed below.

Assay [1] can be described thus: small molecules captured by biotinylated probe aFSTL3 – biochemical, small-molecule microarray, fluorescence 635/667, stem cell growth factor project, primary screen (AID 1064).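 Note: measures binding of the biotinylated anti-FSTL3 antibody to printed compounds.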 The following applies: higher = more signal.
Assay [2] can be described thus: binders from COS7 lysate, DM2A8 probe, primary screen, torsin A project, cell lysate, small-molecule microarray, fluorescence 635/667 (AID 1065). Conditions: higher = more signal, COS7 lysate expressing mutant human TOR1A.
Assay [3] is described as follows: small molecules captured by biotinylated probe aFGF2 – biochemical, small-molecule microarray, fluorescence 635/667, stem cell growth factor project, primary screen (AID 1067).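 Note: measures binding of biotinylated aFGF2 protein to printed compounds on slides; z-score merges feature fluorescence and signal-to-noise across triplicate slides.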 Conditions: higher = more signal.
Assay [4] in a line: small molecules captured by biotinylated probe aFGF10 – biochemical, small-molecule microarray, fluorescence 635/667, stem cell growth factor project, primary screen (AID 1071).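 Note: score merges 667 nm spot intensity and signal to noise from triplicate slides.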 Conditions: higher = more signal.
The target in assay [5] is Neurogenic locus notch homolog protein 2 (Homo sapiens) (UniProt Q04721). Kind of assay: small molecules binding Notch2 protein – biochemical, small-molecule microarray, 635 nm fluorescence, stem cell growth factors, primary screen (AID 1073). Conditions: higher = more signal.
The target of assay [6] is Pro-neuregulin-1, membrane-bound isoform (Homo sapiens) (UniProt Q02297). Description: small molecules binding neuregulin-1 protein – biochemical, small-molecule microarray, fluorescence 635/667, psychiatric disease protein project, primary screen (AID 1075).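 Note: score combines 667 nm spot fluorescence with signal to noise.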 The following applies: NRG1 binding, 635 nm fluorescence, higher = more signal.
Assay [7] concerns Neuregulin-1 EGF-like domain. Kind of assay: small molecules binding NRG1 EGF domain – biochemical, small-molecule microarray, 635 nm fluorescence, primary screen (AID 1081).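 Note: binding of the protein to compounds printed on small-molecule microarray slides.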 The following applies: higher = more signal.
Assay [8] is described as follows: FRG1 expression reporter modulators in myotubes – cell-based, C2C12 myotubes, firefly/Renilla luciferase, luminescence, FRG1 inhibition for FSHD, primary screen (AID 1084). Conditions: FRG1 promoter luciferase, higher = more signal, called active from +8 up or from −8 down.
Assay [9] is described as follows: small molecules captured by biotinylated probe aFST – biochemical, small-molecule microarray, fluorescence 635/667, stem cell growth factor project, primary screen (AID 1086).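 Note: score merges 667 nm fluorescence with signal-to-noise of each printed compound spot.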 The following applies: higher = more signal.
Assay [10] is described as follows: binders of probe aHhip on microarray, primary screen, stem cell growth factor project, biochemical, small-molecule microarray, fluorescence 635/667 (AID 1087).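 Note: score merges spot fluorescence at 667nm with spot signal to noise ratio.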 The following applies: higher = more signal.
For assay [11], the system named is PRMT1 (protein arginine N-methyltransferase 1). Kind of assay: small molecules binding arginine methyltransferase PRMT1 – biochemical, small-molecule microarray, 635 nm fluorescence, primary screen (AID 1088).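 Note: binding of Prmt1 protein to compounds spotted on small-molecule microarray slides.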 The following applies: higher = more signal.
Assay [12] in a line: growth effects on S. cerevisiae YJM789 – YJM789 clinical isolate, OD600, 24 h, basal, primary screen (AID 1089).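 Note: growth of clinical yeast isolate S. cerevisiae YJM 789 seeded 1000 cells per well; test concentration not given here.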 Conditions: higher = more signal, called active from +8 up or from −8 down.
Assay [13] can be described thus: S. pombe growth modifiers, basal conditions – strain 972, OD600, 24 h, no modulator, primary screen (AID 1090).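 Note: basal condition with compound alone and no growth modifier present; test concentration not given here.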 The following applies: S. pombe 972 growth, higher = more signal, called active from +8 up or from −8 down.
The nature of assay [14]: budding yeast growth modifiers under rapamycin – strain BY4716, OD600, 96 h, primary screen (AID 1091). Note: test concentration not given here. The following applies: S. cerevisiae BY4716 + rapamycin, higher = more signal, called active from +8 up or from −8 down.
For assay [15], the target named is Torsin-1A-interacting protein 2 (Homo sapiens) (UniProt Q8NFQ8). Description: small molecules binding lysate-expressed LULL1 – cell lysate, human LULL1 lysate, 635/667 nm fluorescence, primary screen (AID 1092).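 Note: probe is lysate of COS7 cells overexpressing human LULL1; score merges per-feature 667 nm fluorescence with signal-to-noise.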 Conditions: small-molecule microarray, hLULL1 lysate binding, 635 nm fluorescence; higher = more signal.
Assay [16] can be described thus: optical density change of DRC41 E. coli – strain DRC41, OD650, 24 h, E. coli filamentation project, primary screen (AID 1093).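 Note: MC1000 strain lacking acrAB efflux and sulA so SOS filamentation is blocked; test concentration not given here.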 The following applies: E. coli DRC41 growth, higher = more signal, called active from +8 up or from −8 down.
Assay [17] is described as follows: probe aLefty2 binding to arrayed compounds – biochemical, biotinylated probe, 635/667 nm fluorescence, primary screen (AID 1094).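 Note: score merges spot fluorescence near 667 nm with spot signal-to-noise ratio.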 Conditions: small-molecule microarray, higher = more signal.
Assay [18] deals with Noggin (protein binding on small-molecule microarray). Description: small molecules binding Noggin protein – biochemical, 635/667 nm fluorescence, primary screen (AID 1095).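 Note: score merges 667 nm feature fluorescence with signal to noise over triplicate slides.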 The following applies: 635 nm fluorescence, higher = more signal.
The target of assay [19] is Neurogenic locus notch homolog protein 3 (Homo sapiens) (UniProt Q9UM47). Description: small molecules binding NOTCH3 protein – biochemical, 635/667 nm fluorescence, primary screen (AID 1096). Conditions: small-molecule microarray, 635 nm fluorescence, higher = more signal.
Assay [20] in a line: probe aEGFR binding to arrayed compounds – biochemical, biotinylated probe, 635/667 nm fluorescence, primary screen (AID 1097).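 Note: probe is a biotinylated anti-EGFR antibody binding compounds printed on slides; score combines fluorescence near 667 nm and signal to noise of each spot.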 The following applies: small-molecule microarray, higher = more signal.

Values joined by “and” are separate entries in the source; they are usually repeats but may differ in a detail not shown here. Identical values can stand only once. Active and inactive are the calls of the source.

Pro-neuregulin-1, membrane-bound isoform (Homo sapiens), sequence (Q02297 whole entry, looked up, the tested form may be a part, canonical isoform): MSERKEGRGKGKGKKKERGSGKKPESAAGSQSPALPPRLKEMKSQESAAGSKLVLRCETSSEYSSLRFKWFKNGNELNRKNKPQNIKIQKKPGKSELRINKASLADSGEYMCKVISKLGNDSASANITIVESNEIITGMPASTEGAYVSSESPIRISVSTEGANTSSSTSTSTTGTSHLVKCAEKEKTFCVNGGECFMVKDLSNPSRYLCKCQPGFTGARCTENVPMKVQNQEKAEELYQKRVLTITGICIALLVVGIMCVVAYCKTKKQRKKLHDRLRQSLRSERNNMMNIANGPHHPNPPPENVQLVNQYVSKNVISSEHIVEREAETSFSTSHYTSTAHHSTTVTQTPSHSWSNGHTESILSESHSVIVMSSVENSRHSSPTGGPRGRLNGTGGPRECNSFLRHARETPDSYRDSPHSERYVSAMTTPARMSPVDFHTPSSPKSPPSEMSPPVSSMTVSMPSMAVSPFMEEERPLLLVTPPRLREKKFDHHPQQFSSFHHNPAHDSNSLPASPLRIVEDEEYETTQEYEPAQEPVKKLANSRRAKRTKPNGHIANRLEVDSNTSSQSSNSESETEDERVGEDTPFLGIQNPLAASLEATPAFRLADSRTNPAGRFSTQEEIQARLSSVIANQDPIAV
Neurogenic locus notch homolog protein 2 (Homo sapiens), sequence (Q04721 whole entry, looked up, canonical isoform): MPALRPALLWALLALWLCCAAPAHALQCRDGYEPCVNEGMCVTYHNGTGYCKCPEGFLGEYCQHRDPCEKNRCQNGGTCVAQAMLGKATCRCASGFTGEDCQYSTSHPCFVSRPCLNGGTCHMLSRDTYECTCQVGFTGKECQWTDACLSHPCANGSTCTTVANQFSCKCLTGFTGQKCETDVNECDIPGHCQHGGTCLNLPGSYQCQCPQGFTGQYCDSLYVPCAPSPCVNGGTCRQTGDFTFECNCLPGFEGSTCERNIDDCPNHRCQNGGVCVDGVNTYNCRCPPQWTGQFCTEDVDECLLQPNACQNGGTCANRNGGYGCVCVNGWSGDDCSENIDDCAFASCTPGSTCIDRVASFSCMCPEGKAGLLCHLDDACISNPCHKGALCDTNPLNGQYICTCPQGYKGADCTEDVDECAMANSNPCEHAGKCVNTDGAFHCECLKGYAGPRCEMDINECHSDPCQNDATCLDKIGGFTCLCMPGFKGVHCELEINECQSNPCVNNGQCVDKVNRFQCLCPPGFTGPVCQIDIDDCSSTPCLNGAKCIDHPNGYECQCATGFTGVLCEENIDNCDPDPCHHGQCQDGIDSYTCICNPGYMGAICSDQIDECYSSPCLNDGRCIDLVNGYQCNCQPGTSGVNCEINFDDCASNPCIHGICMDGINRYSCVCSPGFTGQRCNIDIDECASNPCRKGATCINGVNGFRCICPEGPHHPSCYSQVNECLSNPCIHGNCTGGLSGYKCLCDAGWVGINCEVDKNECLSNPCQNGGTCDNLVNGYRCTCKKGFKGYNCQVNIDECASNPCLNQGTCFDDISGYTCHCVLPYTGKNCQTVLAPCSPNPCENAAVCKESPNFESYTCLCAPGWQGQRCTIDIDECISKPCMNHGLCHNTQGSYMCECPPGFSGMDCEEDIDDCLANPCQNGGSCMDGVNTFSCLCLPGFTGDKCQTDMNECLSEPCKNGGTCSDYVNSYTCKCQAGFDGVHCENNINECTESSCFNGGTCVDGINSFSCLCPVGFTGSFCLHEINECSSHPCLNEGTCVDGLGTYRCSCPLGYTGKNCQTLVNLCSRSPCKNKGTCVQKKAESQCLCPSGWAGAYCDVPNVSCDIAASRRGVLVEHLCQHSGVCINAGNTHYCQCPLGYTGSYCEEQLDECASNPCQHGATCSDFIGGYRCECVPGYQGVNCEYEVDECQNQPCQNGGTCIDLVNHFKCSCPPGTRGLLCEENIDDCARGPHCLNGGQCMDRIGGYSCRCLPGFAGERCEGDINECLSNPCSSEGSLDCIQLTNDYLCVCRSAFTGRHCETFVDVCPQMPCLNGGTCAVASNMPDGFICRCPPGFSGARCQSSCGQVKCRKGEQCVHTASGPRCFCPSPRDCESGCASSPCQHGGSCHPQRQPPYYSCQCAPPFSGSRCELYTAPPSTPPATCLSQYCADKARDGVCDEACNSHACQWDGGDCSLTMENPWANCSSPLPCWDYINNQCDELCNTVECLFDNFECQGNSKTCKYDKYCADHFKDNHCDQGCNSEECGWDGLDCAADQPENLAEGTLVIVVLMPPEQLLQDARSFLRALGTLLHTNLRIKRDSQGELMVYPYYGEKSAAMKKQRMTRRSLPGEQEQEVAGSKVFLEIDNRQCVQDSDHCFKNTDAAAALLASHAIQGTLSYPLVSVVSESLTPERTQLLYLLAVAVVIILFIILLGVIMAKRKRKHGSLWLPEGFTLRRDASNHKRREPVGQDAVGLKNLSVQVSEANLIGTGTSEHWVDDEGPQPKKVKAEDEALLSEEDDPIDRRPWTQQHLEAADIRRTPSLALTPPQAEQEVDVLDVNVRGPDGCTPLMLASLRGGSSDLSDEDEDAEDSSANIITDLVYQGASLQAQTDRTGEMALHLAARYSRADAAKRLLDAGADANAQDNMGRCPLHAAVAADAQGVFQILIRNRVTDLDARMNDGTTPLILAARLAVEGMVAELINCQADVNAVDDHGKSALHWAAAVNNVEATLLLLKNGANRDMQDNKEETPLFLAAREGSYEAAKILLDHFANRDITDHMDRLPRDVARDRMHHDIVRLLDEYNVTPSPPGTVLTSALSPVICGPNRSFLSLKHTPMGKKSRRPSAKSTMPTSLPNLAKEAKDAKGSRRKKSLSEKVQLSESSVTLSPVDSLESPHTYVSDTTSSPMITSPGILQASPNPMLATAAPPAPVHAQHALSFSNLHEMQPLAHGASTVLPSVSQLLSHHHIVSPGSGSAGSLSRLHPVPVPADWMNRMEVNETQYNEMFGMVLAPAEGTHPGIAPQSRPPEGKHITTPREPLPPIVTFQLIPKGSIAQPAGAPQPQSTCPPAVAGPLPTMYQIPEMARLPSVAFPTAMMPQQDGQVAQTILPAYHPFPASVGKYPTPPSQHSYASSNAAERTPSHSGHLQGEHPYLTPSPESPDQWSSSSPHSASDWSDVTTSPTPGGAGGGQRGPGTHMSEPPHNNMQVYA
Torsin-1A-interacting protein 2 (Homo sapiens), sequence (Q8NFQ8 whole entry, looked up): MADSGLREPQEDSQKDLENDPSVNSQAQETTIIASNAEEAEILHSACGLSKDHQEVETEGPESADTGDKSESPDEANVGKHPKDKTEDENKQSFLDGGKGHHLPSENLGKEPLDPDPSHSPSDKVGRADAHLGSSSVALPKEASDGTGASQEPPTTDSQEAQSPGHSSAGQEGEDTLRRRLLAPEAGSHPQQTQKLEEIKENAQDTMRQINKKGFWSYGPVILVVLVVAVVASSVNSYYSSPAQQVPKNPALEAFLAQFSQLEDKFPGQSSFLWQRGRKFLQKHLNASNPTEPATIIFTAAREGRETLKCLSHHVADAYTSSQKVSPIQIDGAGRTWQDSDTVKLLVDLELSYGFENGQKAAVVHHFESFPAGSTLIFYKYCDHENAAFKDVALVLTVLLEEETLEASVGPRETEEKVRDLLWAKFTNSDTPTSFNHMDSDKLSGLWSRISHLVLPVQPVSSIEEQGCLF

For the molecule `C=CCN(Cc1ccccc1)C(=O)C1N(C(C)(C)CO)C(=O)C2C(C(=O)O)C3C=CC21O3` (stereo not given), the composite z-score is 0.666 and 0.391 in [1]; 2.08 and -1.13 in assay [2]; -0.206 and 0.511 in [3]; -2.12 and -0.387 in assay [4]; -2.15 and -1.36 in assay [5]; -1 and -0.987 in assay [6]. Further, the composite z-score is -0.372 and 0.11 in [7]; -0.847 and -1.28 in assay [9]; -0.274 and -0.169 in [10]; -1.67 and -1.32 in [11]; -0.696 and -1.91 in assay [15]; -0.0563 and -0.136 in [17]. Also, the composite z-score was -2.68 and -1.76 in assay [18]; -1.46 and -1.43 in assay [19]; -0.25 and -0.242 in [20]. Moreover, the z-score in [8] was 0.551 (inactive) and 0.312 (inactive); in assay [12], -0.421 (inactive) and -0.475 (inactive); in assay [13], -0.369 (inactive) and -0.243 (inactive); in assay [14], -0.13 (inactive) and -0.429 (inactive); in assay [16] it was -0.333 (inactive) and 1.73 (inactive).

Regarding `CO[C@@H]1C=CCC(=O)N2CCC[C@H]2C(=O)OC[C@H](C)C(=O)OC[C@H]1C`, the composite z-score in assay [1] was -0.368; in [2], 1.3; in assay [3], -0.0676; in [4] it was 0.0525; in [5] it was -0.244; in assay [6], -0.226. Further, the composite z-score in assay [7] is 1.07; in [9], 0.191; in [10] it was 0.501; in assay [11], 0.59; in assay [15], -0.246; in [17], -0.0693. In addition, the composite z-score in assay [18] is 1.41; in [19], -0.13; in [20] it was 0.163. Moreover, the z-score is 0.0531 (inactive) in assay [8]; 0.741 (inactive) in assay [12]; -0.295 (inactive) in assay [13]; -0.606 (inactive) in assay [14]; 0.714 (inactive) in [16].

As to `CCN1C(=O)[C@H]2[C@H]3[C@H](O)[C@H](O)CC(=NOC[C@@H](O)COCc4ccco4)[C@@H]3CC[C@H]2C1=O`, the composite z-score in [1] is -0.841 and -0.446; in [2] it was 2.37 and 0.0438; in assay [3], -0.235 and -0.132; in assay [4], -0.507 and 0.352; in assay [5] it was -0.413 and -0.498; in [6], -0.538 and -0.26. Besides, the composite z-score in [7] is 0.837 and 1.12; in assay [9], -0.104 and -0.45; in [10], -0.0645 and 0.154; in assay [11], 1.4 and 0.727; in assay [15] it was -1.03 and 0.493; in assay [17], -0.266 and -0.44. For the same molecule, the composite z-score is 0.445 and -0.121 in [18]; -0.365 and -0.32 in assay [19]; 0.0747 and -0.0413 in assay [20]. The z-score is 0.235 (inactive) and 0.417 (inactive) in [8]; 0.686 (inactive) and 0.102 (inactive) in [12]; 0.315 (inactive) and 0.174 (inactive) in assay [13]; 1.29 (inactive) and 0.945 (inactive) in assay [14]; 0.0584 (inactive) and -1.13 (inactive) in [16].

For `C=CCN(C(=O)C(c1cccs1)N(C(=O)/C=C\C(=O)O)c1c(Cl)cccc1CO)C(C)(C)C` (stereo not given), the composite z-score in [1] is 1.49 and 1.64; in assay [2], -1.2 and -1.76; in assay [3], -0.232 and -0.235; in assay [4] it was -1.69 and -1.27; in assay [5], -1.86 and -2.21; in [6] it was -0.732 and -1.05. Further, the composite z-score in [7] is -0.301 and -0.512; in assay [9], -0.791 and -0.727; in assay [10], 0.228 and -0.554; in [11], -0.971 and -0.911; in assay [15], -0.586 and 0.277; in assay [17], 0.0765 and 0.231. Further, the composite z-score is -3.47 and -2.85 in assay [18]; -1.89 and -1.83 in assay [19]; -0.309 and -0.338 in [20]. Moreover, the z-score was 1.06 (inactive) and 1.34 (inactive) in assay [8]; -0.0947 (inactive) and -0.689 (inactive) in assay [12]; -0.588 (inactive) and -0.587 (inactive) in assay [13]; -0.351 (inactive) and -0.595 (inactive) in assay [14]; -0.717 (inactive) and -1.18 (inactive) in [16].

For `C=C[C@H](OC)[C@@H](O)c1ccc(O)c(F)c1`, the composite z-score was 1.25 and 1.29 in [1]; -0.903 and -2.05 in assay [2]; -0.116 and -0.247 in assay [3]; -0.458 and -0.0501 in assay [4]; -2.17 and -1.38 in assay [5]; -0.527 and -1.01 in assay [6]. Further, the composite z-score is -0.0988 and 0.736 in assay [7]; -1.08 and -1.54 in assay [9]; -0.213 and -0.314 in assay [10]; -1.12 and -0.749 in assay [11]; -0.93 and -0.808 in [15]; -0.0992 and -0.215 in assay [17]. The composite z-score was -2.38 and -1.6 in assay [18]; -1.42 and -1.23 in assay [19]; -0.435 and -0.387 in [20]. For the same molecule, the z-score in assay [8] is 0.537 (inactive) and -0.0808 (inactive); in assay [12], -0.603 (inactive) and 0.106 (inactive); in assay [13], -0.0898 (inactive) and -0.311 (inactive); in [14] it was -1.17 (inactive) and -0.327 (inactive); in [16], -0.853 (inactive) and 0.238 (inactive).

`Cc1cc2c(nc1C)CCCN2CC(C)ON=C[C@@H](C)[C@H](OCc1ccccc1)C(C)C` (stereo not given in full): the composite z-score in assay [1] is -0.461; in assay [2] it was 0.478; in assay [3], -0.0724; in assay [4], -0.0706; in assay [5] it was -0.461; in [6], -0.869. The composite z-score in assay [7] is -0.868; in assay [9], 0.374; in assay [10] it was 0.102; in assay [11], -1.37; in [15] it was -0.817; in assay [17], -0.134. Also, the results for the composite z-score in assay [18], in assay [19] and in assay [20] were 0.41, 0.298 and -0.068, respectively. Further, the z-score was -0.201 (inactive) in [8]; 0.481 (inactive) in assay [12]; 0.514 (inactive) in [13]; 1.24 (inactive) in assay [14]; 0.448 (inactive) in assay [16].

For `C[C@@H]1CC[C@@H](C(=O)O)N[C@H]1c1ccc(-c2ccco2)cc1`, the composite z-score is -0.462 in [1]; 0.712 in assay [2]; -0.0502 in assay [3]; 0.422 in assay [4]; 0.571 in [5]; 0.486 in assay [6]. In addition, the composite z-score in assay [7] was 0.811; in assay [9] it was 0.583; in [10], -0.0173; in assay [11], 1.06; in assay [15], 0.534; in assay [17], 0.0331. Further, the composite z-score was 1.26 in assay [18], 0.945 in assay [19] and -0.115 in assay [20]. For the same molecule, the z-score in assay [8] was 0.0786 (inactive); in [12], 0.804 (inactive); in assay [13], -0.383 (inactive); in [14] it was -0.476 (inactive); in assay [16], -0.0778 (inactive).

For the molecule `C=CCN(CCCC)C(=O)C1N(CCOCCO)C(=O)C2C(C(=O)O)C3C=CC21O3` (stereo not given), the composite z-score was 0.398 and 0.725 in assay [1]; -1.98 and -0.776 in [2]; -0.209 and -0.116 in [3]; -1.13 and -0.467 in [4]; -1.17 and -2.39 in assay [5]; 1.64 and -0.729 in assay [6]. Further, the composite z-score was 1.61 and 1.51 in [7]; -0.792 and -1.02 in assay [9]; -0.169 and -0.306 in assay [10]; -0.779 and -1.02 in assay [11]; 2.94 and -0.643 in assay [15]; -0.0065 and -0.291 in [17]. Besides, the composite z-score in [18] was -2.5 and -2.13; in assay [19], -0.298 and -1.36; in [20] it was -0.326 and -0.314. Moreover, the z-score in [8] is 0.75 (inactive) and 0.0827 (inactive); in assay [12] it was 0.784 (inactive) and 1.05 (inactive); in assay [13], 0.269 (inactive) and 0.777 (inactive); in [14], 1.11 (inactive) and 1.07 (inactive); in [16] it was 0.489 (inactive) and 0.0433 (inactive).
